From PubChem BioAssay (EPA / NIEHS)
Results filed as inconclusive are left out. Activity calls are given as the source filed them. How the source made its calls, unless noted: active means hit-call score of the fitted dose curve at least 0.9, where 1 is the maximum; inactive means score below 0.9.

Legend:
[1] = biological target: CCAAT/enhancer-binding protein beta (Homo sapiens) (UniProt P17676); assay: ATG_C_EBP_CIS: Attagene CIS-FACTORIAL HepG2 Assay for human CCAAT/Enhancer Binding Protein (C/EBP) beta (AID 2282927); settings: HepG2 Attagene cis-factorial transcription factor reporter; actives raise or lower the signal
In short: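 Following a 24 h incubation with test chemical, transfected HepG2 cells yielded RNA whose reporter transcripts were quantified by RT-PCR and fluorescent capillary electrophoresis, with DMSO serving as baseline for bidirectional fitting.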

[2] = ATG_CMV_CIS: Attagene CIS-FACTORIAL HepG2 Assay for human CMV (Internal Marker) (AID 2282928); settings: HepG2 CMV promoter reporter, transcription factor profiling; actives raise or lower the signal;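 further: endpoint acts as a background internal control marker rather than a target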
In short: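 Bidirectional fits against DMSO are applied to reporter mRNA, read by RT-PCR with capillary electrophoresis, from HepG2 cells exposed 24 h. The endpoint serves as an internal CMV background marker within the cis-factorial reporter panel.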

[3] = ATG_DR4_LXR_CIS: Attagene CIS-FACTORIAL HepG2 Assay for human Liver X Receptor (LXR), DR4 submotif (AID 2282929); settings: HepG2 Attagene DR4 cis-reporter, mRNA transcription; actives raise or lower the signal
In short: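 Transiently transfected HepG2 liver cells; cis-regulated reporters; 24 h dosing. RT-PCR plus CE read-out of reporter mRNA. DMSO baseline, bidirectional curve fitting.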

[4] = ATG_AP_1_CIS: Attagene CIS-FACTORIAL HepG2 Assay for human Activator Protein 1 (AP-1) (AID 2282931); settings: HepG2 Attagene cis-factorial AP-1 reporter mRNA; actives raise or lower the signal
In short: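 We transfected HepG2 cells transiently with a set of cis-regulated reporter transcription units, dosed them for 24 h, and quantified reporter mRNA via RT-PCR and capillary electrophoresis, scoring gain or loss of signal relative to DMSO.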

[5] = ATG_BRE_CIS: Attagene CIS-FACTORIAL HepG2 Assay for human Bone Morphogenetic Protein (BMP) Response Element (BRE) (AID 2282933); settings: HepG2 BMP response element reporter, Attagene transcription factor profiling; actives raise or lower the signal
In short: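 A HepG2 multiplex reporter system measured inducible reporter mRNA 24 h post-dosing. Detection: RT-PCR, 6-FAM primer extension, HpaI digestion, capillary electrophoresis. Activity fitted bidirectionally relative to DMSO.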

[6] = ATG_E_Box_CIS: Attagene CIS-FACTORIAL HepG2 Assay for human Enhancer Box (E-box) (AID 2282936); settings: HepG2 E-box cis-reporter transcription, actives raise or lower the signal
In short: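 Endogenous transcription factor activity was sensed in human HepG2 liver cells through transfected cis-promoter reporter units. After 24 h of dosing, total RNA was reverse-transcribed and reporter cDNA resolved by capillary electrophoresis.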

[7] = ATG_EGR_CIS: Attagene CIS-FACTORIAL HepG2 Assay for human Early Growth Response 1 (EGR1) (AID 2282938); settings: HepG2 Attagene CIS-FACTORIAL EGR reporter mRNA; actives raise or lower the signal
In short: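 Multiplexed cis-reporter system in human hepatoma HepG2 cells, transiently transfected. Cells are dosed for 24 h; reporter transcripts are amplified, fluorescently tagged and sized by capillary electrophoresis, with DMSO as negative control.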

[8] = ATG_M_19_CIS: Attagene CIS-FACTORIAL HepG2 Assay for M19 Transcription Factor (Internal Marker) (AID 2282939); settings: HepG2 Attagene CIS-FACTORIAL M19 internal marker reporter; actives raise or lower the signal
In short: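 Chemical-treated HepG2 (24 h) with MRTU constructs; reporter transcripts detected by fluorescent RT-PCR fragment analysis on capillary electrophoresis. Internal background marker, DMSO as baseline.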

[9] = ATG_Ets_CIS: Attagene CIS-FACTORIAL HepG2 Assay for human Erythroblast Transformation Specific (ETS) (AID 2282941); settings: HepG2 ETS cis-reporter transcription, actives raise or lower the signal
In short: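 Endogenous transcription factor activity read as reporter mRNA via RT-PCR and capillary electrophoresis, with gain or loss fitted bidirectionally against DMSO. Human HepG2 liver cells, transiently transfected CIS reporter constructs, 24 h exposure.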

[10] = ATG_FoxO_CIS: Attagene CIS-FACTORIAL HepG2 Assay for human Forkhead box O (FoxO) (AID 2282943); settings: HepG2 Attagene cis-reporter, FoxO element, mRNA; actives raise or lower the signal
In short: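 Values reflect reporter mRNA induction or loss in HepG2 cells 24 h post-dosing, fitted bidirectionally with DMSO as negative control and baseline. Detection used RT-PCR and fluorescence capillary electrophoresis.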

[11] = ATG_GATA_CIS: Attagene CIS-FACTORIAL HepG2 Assay for human GATA Binding Protein (AID 2282944); settings: HepG2 GATA cis-element reporter, Attagene multiplex mRNA; actives raise or lower the signal
In short: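 Transfected cis-reporter HepG2 cells were treated with chemicals for 24 hours. Total RNA was then converted to cDNA, amplified with reporter-specific primers and analysed by fluorescent capillary electrophoresis, using DMSO-treated wells as baseline.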

[12] = ATG_ISRE_CIS: Attagene CIS-FACTORIAL HepG2 Assay for human Interferon Regulatory Factor 1 (IRF1) binding to an Interferon-Stimulated Response Element (ISRE) (AID 2282948); settings: HepG2 ISRE cis-reporter (Attagene), mRNA transcription readout; actives raise or lower the signal
In short: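 Endogenous transcription factor activity read as reporter transcript abundance via RT-PCR and capillary electrophoresis. HepG2 cells transiently transfected, 24 h chemical exposure. Gain or loss fitted against DMSO baseline.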

[13] = ATG_M_06_CIS: Attagene CIS-FACTORIAL HepG2 Assay for M06 Transcription Factor (Internal Marker) (AID 2282950); settings: HepG2 Attagene CIS-FACTORIAL M06 internal marker reporter; actives raise or lower the signal
In short: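 Cells (HepG2, transiently carrying cis-driven reporter units) receive chemical for 24 h before RNA isolation. Reporter cDNA is PCR-amplified, FAM-labelled by primer extension, HpaI-digested and sized on a capillary analyser.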

[14] = biological target: Hepatocyte nuclear factor 6 (Homo sapiens) (UniProt Q9UBC0); assay: ATG_HNF6_CIS: Attagene CIS-FACTORIAL HepG2 Assay for human Hepatocyte Nuclear Factor 6 (HNF6) (AID 2282952); settings: HepG2 Attagene cis-factorial HNF6 reporter transcription; actives raise or lower the signal
In short: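 Endogenous transcription factor activity in human HepG2 liver cells was captured through cis-regulated reporter constructs. After 24 h treatment, reporter mRNA was measured by RT-PCR with capillary electrophoresis, and activity was fitted in both directions relative to DMSO.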

[15] = ATG_MRE_CIS: Attagene CIS-FACTORIAL HepG2 Assay for human Metal Responsive Element (MRE) (AID 2282954); settings: HepG2 MRE cis-reporter transcription, Attagene multiplex; actives raise or lower the signal
In short: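 Cells were transfected with cis-promoter reporter transcription units, then dosed for 24 h. RNA was reverse-transcribed, amplified, fluorescently labelled and resolved by capillary electrophoresis, and activity was fitted in both directions relative to DMSO.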

[16] = biological target: Paired box protein Pax-6 (Homo sapiens) (UniProt P26367); assay: ATG_Pax6_CIS: Attagene CIS-FACTORIAL HepG2 Assay for human Paired Box 6 (PAX6) (AID 2282956); settings: HepG2 CIS-FACTORIAL PAX6 reporter transcription, RNA readout; actives raise or lower the signal
In short: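 Read-out is reporter transcript level, measured by RT-PCR with fluorescent primer extension and capillary electrophoresis after 24 h dosing of transfected HepG2 cells. Activity in either direction fitted relative to DMSO control.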

[17] = ATG_Sox_CIS: Attagene CIS-FACTORIAL HepG2 Assay for human SRY-box transcription factor (SOX) (AID 2282960); settings: HepG2 Attagene cis-factorial SOX reporter, mRNA; actives raise or lower the signal
In short: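 Fluorescence-labelled cDNA fragments from reporter transcripts, sized by CE, give the signal. Cells: HepG2, transiently transfected with cis-regulated reporter units. Exposure 24 h; DMSO negative control; bidirectional curve fitting.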

[18] = biological target: Transcription factor Sp1 (Homo sapiens) (UniProt P08047); assay: ATG_Sp1_CIS: Attagene CIS-FACTORIAL HepG2 Assay for human Specificity Protein 1 (Sp1) (AID 2282961); settings: HepG2 Sp1 cis-reporter transcription, actives raise or lower the signal
In short: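 Chemicals are dosed onto HepG2 cells transfected with multiple cis-promoter reporter constructs, and after 24 h reporter RNA is reverse-transcribed, PCR-amplified and resolved by capillary electrophoresis for fluorescence quantitation; activity is scored up or down against DMSO.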

[19] = biological target: Signal transducer and activator of transcription 3 (Homo sapiens) (UniProt P40763); assay: ATG_STAT3_CIS: Attagene CIS-FACTORIAL HepG2 Assay for human Signal Transducer and Activator of Transcription 3 (STAT3) (AID 2282963); settings: HepG2, Attagene cis-factorial STAT3 reporter transcription; actives raise or lower the signal
In short: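 HepG2, MRTU-transfected, 24 h dosing. RNA → RT → PCR → FAM label → HpaI → CE. Bidirectional fit vs DMSO.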

[20] = biological target: Androgen receptor (Homo sapiens) (UniProt P10275); assay: ATG_AR_TRANS: Attagene TRANS-FACTORIAL HepG2 Assay for human Androgen Receptor (AR) (AID 2282973; active means hit-call score of the fitted dose curve at least 0.9, where 1 is the maximum); settings: HepG2 Attagene TRANS-FACTORIAL AR reporter transcription
In short: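 Transfected HepG2, 24 h treatment, chimeric NR-Gal4 driving GAL4-UAS reporters. mRNA induction by RT-PCR/capillary electrophoresis fluorescence; DMSO as negative control and baseline.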

Measured: AC50

Sequence of CCAAT/enhancer-binding protein beta (Homo sapiens) (P17676 whole entry, looked up): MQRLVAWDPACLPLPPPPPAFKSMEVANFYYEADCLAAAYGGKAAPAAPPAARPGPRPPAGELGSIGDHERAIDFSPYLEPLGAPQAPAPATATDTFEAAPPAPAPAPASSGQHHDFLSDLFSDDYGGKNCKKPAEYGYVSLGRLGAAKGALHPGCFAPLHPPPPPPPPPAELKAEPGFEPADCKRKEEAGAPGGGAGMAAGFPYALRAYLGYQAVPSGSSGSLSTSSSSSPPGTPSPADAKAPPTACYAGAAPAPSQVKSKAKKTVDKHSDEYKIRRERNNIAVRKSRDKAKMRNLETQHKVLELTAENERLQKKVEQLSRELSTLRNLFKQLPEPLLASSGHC
Sequence of Hepatocyte nuclear factor 6 (Homo sapiens) (Q9UBC0 whole entry, looked up): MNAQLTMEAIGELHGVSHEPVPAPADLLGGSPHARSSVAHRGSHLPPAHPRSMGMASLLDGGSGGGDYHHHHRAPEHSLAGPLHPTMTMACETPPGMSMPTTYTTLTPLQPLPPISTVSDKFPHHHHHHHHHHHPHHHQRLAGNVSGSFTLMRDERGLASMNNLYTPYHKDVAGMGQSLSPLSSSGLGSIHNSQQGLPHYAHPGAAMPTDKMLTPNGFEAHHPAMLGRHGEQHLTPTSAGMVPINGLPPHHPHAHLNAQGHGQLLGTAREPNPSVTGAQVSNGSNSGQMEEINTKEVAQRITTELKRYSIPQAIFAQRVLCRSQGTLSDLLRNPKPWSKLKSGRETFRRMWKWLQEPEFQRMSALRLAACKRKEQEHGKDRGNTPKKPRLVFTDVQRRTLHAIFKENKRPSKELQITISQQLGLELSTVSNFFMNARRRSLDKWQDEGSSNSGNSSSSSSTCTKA
Sequence of Signal transducer and activator of transcription 3 (Homo sapiens) (P40763 whole entry, looked up): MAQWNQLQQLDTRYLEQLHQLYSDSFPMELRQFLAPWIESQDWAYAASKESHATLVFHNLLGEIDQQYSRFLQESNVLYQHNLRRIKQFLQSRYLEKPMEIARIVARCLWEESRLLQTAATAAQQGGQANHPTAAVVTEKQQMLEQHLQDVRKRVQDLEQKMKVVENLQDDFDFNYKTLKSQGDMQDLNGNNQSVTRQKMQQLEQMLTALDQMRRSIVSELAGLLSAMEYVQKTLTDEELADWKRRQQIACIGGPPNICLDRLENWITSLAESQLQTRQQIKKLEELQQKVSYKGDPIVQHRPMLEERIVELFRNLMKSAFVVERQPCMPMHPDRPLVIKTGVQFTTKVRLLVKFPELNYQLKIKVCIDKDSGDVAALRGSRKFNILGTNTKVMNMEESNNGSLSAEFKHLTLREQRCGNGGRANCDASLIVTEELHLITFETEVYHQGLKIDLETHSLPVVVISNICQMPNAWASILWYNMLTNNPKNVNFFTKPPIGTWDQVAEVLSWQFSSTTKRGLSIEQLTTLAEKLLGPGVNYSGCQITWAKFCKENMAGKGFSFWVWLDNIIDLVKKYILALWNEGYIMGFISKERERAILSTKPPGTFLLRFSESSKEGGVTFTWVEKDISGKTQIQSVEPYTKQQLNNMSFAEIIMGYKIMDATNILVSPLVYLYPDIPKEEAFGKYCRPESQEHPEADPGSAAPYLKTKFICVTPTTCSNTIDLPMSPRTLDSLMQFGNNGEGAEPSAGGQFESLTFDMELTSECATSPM
Sequence of Transcription factor Sp1 (Homo sapiens) (P08047 whole entry, looked up): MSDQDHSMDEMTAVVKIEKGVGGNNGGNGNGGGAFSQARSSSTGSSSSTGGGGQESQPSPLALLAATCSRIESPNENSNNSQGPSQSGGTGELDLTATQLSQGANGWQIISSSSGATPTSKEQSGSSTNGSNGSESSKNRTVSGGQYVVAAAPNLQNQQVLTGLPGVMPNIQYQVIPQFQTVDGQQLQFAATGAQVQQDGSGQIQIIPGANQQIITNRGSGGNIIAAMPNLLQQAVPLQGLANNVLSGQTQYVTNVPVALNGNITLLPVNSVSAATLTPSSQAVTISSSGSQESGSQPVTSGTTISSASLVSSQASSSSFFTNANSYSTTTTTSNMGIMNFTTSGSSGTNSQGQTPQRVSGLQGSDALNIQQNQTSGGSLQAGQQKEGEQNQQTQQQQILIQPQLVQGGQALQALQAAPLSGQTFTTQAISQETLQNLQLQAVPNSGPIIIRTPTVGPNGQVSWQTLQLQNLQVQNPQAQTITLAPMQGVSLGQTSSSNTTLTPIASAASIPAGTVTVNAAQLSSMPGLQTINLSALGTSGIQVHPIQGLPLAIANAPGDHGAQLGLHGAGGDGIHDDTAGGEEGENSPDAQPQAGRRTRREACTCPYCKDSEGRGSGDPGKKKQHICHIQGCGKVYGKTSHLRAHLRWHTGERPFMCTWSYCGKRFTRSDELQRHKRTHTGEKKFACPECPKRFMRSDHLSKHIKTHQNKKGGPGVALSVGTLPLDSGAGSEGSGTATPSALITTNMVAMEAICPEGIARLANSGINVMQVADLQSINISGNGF
Sequence of Paired box protein Pax-6 (Homo sapiens) (P26367 whole entry, looked up): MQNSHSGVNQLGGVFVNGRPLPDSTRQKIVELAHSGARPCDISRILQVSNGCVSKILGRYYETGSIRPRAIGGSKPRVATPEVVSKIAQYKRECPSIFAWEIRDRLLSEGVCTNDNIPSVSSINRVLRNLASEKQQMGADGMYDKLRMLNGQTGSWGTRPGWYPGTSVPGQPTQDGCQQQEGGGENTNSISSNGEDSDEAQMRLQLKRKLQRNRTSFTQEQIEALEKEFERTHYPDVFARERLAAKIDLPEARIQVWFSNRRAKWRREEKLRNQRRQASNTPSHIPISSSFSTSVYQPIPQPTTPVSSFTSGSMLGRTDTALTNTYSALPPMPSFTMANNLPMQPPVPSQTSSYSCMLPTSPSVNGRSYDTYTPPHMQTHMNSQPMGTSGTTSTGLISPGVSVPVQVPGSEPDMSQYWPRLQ
Sequence of Androgen receptor (Homo sapiens) (P10275 whole entry, looked up, the tested form may be a part): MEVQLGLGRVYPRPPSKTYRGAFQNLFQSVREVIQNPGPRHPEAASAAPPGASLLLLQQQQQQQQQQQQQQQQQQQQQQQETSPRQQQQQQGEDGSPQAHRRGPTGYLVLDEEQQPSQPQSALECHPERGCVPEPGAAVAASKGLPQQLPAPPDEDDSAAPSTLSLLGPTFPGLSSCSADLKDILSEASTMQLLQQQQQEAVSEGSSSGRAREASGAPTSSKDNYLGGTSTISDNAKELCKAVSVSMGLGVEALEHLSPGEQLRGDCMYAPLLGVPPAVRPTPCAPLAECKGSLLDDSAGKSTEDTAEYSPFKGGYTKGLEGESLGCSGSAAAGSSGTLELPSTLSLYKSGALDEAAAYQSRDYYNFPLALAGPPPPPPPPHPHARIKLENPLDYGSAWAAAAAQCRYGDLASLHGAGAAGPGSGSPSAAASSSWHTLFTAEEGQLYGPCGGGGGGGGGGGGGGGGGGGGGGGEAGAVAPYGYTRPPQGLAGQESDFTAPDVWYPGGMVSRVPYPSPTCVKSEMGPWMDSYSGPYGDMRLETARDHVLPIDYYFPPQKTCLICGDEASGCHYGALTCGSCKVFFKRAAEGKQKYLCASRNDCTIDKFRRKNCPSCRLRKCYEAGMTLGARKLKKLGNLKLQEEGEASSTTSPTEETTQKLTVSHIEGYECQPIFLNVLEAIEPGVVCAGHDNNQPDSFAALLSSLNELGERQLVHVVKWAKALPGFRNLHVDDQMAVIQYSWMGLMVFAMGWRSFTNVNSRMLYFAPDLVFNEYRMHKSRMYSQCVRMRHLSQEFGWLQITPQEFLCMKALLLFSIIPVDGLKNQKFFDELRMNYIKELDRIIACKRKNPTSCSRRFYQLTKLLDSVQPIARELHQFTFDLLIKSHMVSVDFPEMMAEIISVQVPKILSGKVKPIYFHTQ

O=C=Nc1ccccc1
not listed: [20]
inactive: all other assays above

C=CC(=O)OCCCCOC(=O)C=C
active: [1] 168 µM | [2] 74 µM | [3] 52.4 µM | [4] 186 µM | [6] 70.1 µM | [7] 62.4 µM | [9] 77.3 µM | [10] 54.7 µM | [12] 54.1 µM | [15] 64 µM | [16] 52.4 µM | [18] 26 µM
inactive: [5] | [8] | [11] | [13] | [14] | [17] | [19]

O=C(CCN1CC1)OCC(CO)(COC(=O)CCN1CC1)COC(=O)CCN1CC1
not listed: [20]
inactive: all other assays above

O=C1C=CC(=O)C=C1
active: [4] 61.2 µM
not listed: [20]
inactive: all other assays above

O=[N+]([O-])O
not listed: [20]
inactive: all other assays above

C[N+](=O)[O-]
not listed: [20]
inactive: all other assays above

CN(C)N
inactive: all assays above

CNC(=O)Oc1cc(C)c(SC)c(C)c1
active: [2] 17.4 µM | [7] 100 µM | [12] 100 µM | [15] 74.2 µM | [17] 27.1 µM
not listed: [20]
inactive: all other assays above

Nc1ccc([N+](=O)[O-])cc1N
not listed: [20]
inactive: all other assays above

Cc1ccc(OP(=O)(Oc2ccc(C)cc2)Oc2ccc(C)cc2)cc1 (tested in a mixture with another compound)
active: [3] 9.36 µM | [12] 100 µM
not listed: [20]
inactive: all other assays above

CC1(C)[C@H](C(=O)O[C@H](C#N)c2cccc(Oc3ccccc3)c2)[C@@H]1C=C(Br)Br
inactive: all assays above

CN(N=O)c1ccccc1
not listed: [20]
inactive: all other assays above

C[N+](C)(C)CC(=O)[O-]
not listed: [20]
inactive: all other assays above
